Source: PubChem BioAssay
Activity calls are given as the source filed them.

Assays:
[1] = small molecules captured by biotinylated probe aFSTL3 – biochemical, small-molecule microarray, fluorescence 635/667, stem cell growth factor project, primary screen (AID 1064); conditions: higher = more signal;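 also: measures binding of the biotinylated anti-FSTL3 antibody to printed compounds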
[2] = binders from COS7 lysate, DM2A8 probe, primary screen, torsin A project, cell lysate, small-molecule microarray, fluorescence 635/667 (AID 1065); conditions: higher = more signal, COS7 lysate expressing mutant human TOR1A
[3] = small molecules captured by biotinylated probe aFGF2 – biochemical, small-molecule microarray, fluorescence 635/667, stem cell growth factor project, primary screen (AID 1067); conditions: higher = more signal;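 also: measures binding of biotinylated aFGF2 protein to printed compounds on slides; z-score merges feature fluorescence and signal-to-noise across triplicate slides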
[4] = small molecules captured by biotinylated probe aFGF10 – biochemical, small-molecule microarray, fluorescence 635/667, stem cell growth factor project, primary screen (AID 1071); conditions: higher = more signal;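 also: score merges 667 nm spot intensity and signal to noise from triplicate slides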
[5] = biological target: Neurogenic locus notch homolog protein 2 (Homo sapiens) (UniProt Q04721); assay: small molecules binding Notch2 protein – biochemical, small-molecule microarray, 635 nm fluorescence, stem cell growth factors, primary screen (AID 1073); conditions: higher = more signal
[6] = biological target: Pro-neuregulin-1, membrane-bound isoform (Homo sapiens) (UniProt Q02297); assay: small molecules binding neuregulin-1 protein – biochemical, small-molecule microarray, fluorescence 635/667, psychiatric disease protein project, primary screen (AID 1075); conditions: NRG1 binding, 635 nm fluorescence, higher = more signal;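 also: score combines 667 nm spot fluorescence with signal to noise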
[7] = test system: Neuregulin-1 EGF-like domain; assay: small molecules binding NRG1 EGF domain – biochemical, small-molecule microarray, 635 nm fluorescence, primary screen (AID 1081); conditions: higher = more signal;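 also: binding of the protein to compounds printed on small-molecule microarray slides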
[8] = FRG1 expression reporter modulators in myotubes – cell-based, C2C12 myotubes, firefly/Renilla luciferase, luminescence, FRG1 inhibition for FSHD, primary screen (AID 1084); conditions: FRG1 promoter luciferase, higher = more signal, called active from +8 up or from −8 down
[9] = small molecules captured by biotinylated probe aFST – biochemical, small-molecule microarray, fluorescence 635/667, stem cell growth factor project, primary screen (AID 1086); conditions: higher = more signal;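 also: score merges 667 nm fluorescence with signal-to-noise of each printed compound spot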
[10] = binders of probe aHhip on microarray, primary screen, stem cell growth factor project, biochemical, small-molecule microarray, fluorescence 635/667 (AID 1087); conditions: higher = more signal;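 also: score merges spot fluorescence at 667nm with spot signal to noise ratio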
[11] = test system: PRMT1 (protein arginine N-methyltransferase 1); assay: small molecules binding arginine methyltransferase PRMT1 – biochemical, small-molecule microarray, 635 nm fluorescence, primary screen (AID 1088); conditions: higher = more signal;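 also: binding of Prmt1 protein to compounds spotted on small-molecule microarray slides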
[12] = growth effects on S. cerevisiae YJM789 – YJM789 clinical isolate, OD600, 24 h, basal, primary screen (AID 1089); conditions: higher = more signal, called active from +8 up or from −8 down;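 also: growth of clinical yeast isolate S. cerevisiae YJM 789 seeded 1000 cells per well; test concentration not given here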
[13] = S. pombe growth modifiers, basal conditions – strain 972, OD600, 24 h, no modulator, primary screen (AID 1090);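 also: basal condition with compound alone and no growth modifier present; test concentration not given here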; conditions: S. pombe 972 growth, higher = more signal, called active from +8 up or from −8 down
[14] = budding yeast growth modifiers under rapamycin – strain BY4716, OD600, 96 h, primary screen (AID 1091); also: test concentration not given here; conditions: S. cerevisiae BY4716 + rapamycin, higher = more signal, called active from +8 up or from −8 down
[15] = biological target: Torsin-1A-interacting protein 2 (Homo sapiens) (UniProt Q8NFQ8); assay: small molecules binding lysate-expressed LULL1 – cell lysate, human LULL1 lysate, 635/667 nm fluorescence, primary screen (AID 1092); conditions: small-molecule microarray, hLULL1 lysate binding, 635 nm fluorescence; higher = more signal;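 also: probe is lysate of COS7 cells overexpressing human LULL1; score merges per-feature 667 nm fluorescence with signal-to-noise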
[16] = optical density change of DRC41 E. coli – strain DRC41, OD650, 24 h, E. coli filamentation project, primary screen (AID 1093);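 also: MC1000 strain lacking acrAB efflux and sulA so SOS filamentation is blocked; test concentration not given here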; conditions: E. coli DRC41 growth, higher = more signal, called active from +8 up or from −8 down
[17] = probe aLefty2 binding to arrayed compounds – biochemical, biotinylated probe, 635/667 nm fluorescence, primary screen (AID 1094); conditions: small-molecule microarray, higher = more signal;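 also: score merges spot fluorescence near 667 nm with spot signal-to-noise ratio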
[18] = test system: Noggin (protein binding on small-molecule microarray); assay: small molecules binding Noggin protein – biochemical, 635/667 nm fluorescence, primary screen (AID 1095); conditions: 635 nm fluorescence, higher = more signal;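 also: score merges 667 nm feature fluorescence with signal to noise over triplicate slides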
[19] = biological target: Neurogenic locus notch homolog protein 3 (Homo sapiens) (UniProt Q9UM47); assay: small molecules binding NOTCH3 protein – biochemical, 635/667 nm fluorescence, primary screen (AID 1096); conditions: small-molecule microarray, 635 nm fluorescence, higher = more signal
[20] = probe aEGFR binding to arrayed compounds – biochemical, biotinylated probe, 635/667 nm fluorescence, primary screen (AID 1097); conditions: small-molecule microarray, higher = more signal;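 also: probe is a biotinylated anti-EGFR antibody binding compounds printed on slides; score combines fluorescence near 667 nm and signal to noise of each spot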

Chain of Pro-neuregulin-1, membrane-bound isoform (Homo sapiens) (Q02297 whole entry, looked up, the tested form may be a part, canonical isoform): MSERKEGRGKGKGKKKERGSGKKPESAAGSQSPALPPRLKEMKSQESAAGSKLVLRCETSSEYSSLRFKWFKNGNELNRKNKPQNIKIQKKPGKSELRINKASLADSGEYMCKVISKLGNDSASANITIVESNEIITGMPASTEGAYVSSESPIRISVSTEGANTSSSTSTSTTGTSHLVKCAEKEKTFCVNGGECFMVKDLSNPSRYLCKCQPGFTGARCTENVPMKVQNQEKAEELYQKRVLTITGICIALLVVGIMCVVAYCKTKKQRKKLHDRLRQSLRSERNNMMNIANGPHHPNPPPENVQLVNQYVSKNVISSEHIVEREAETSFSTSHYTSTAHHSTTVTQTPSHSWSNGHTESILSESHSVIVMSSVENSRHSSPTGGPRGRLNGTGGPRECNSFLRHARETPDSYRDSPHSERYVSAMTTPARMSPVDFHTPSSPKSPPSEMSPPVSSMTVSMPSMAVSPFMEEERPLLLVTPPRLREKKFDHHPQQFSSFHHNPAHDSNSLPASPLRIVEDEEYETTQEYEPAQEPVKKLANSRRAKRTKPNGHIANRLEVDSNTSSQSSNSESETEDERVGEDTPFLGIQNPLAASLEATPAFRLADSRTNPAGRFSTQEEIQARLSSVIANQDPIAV
Chain of Neurogenic locus notch homolog protein 3 (Homo sapiens) (Q9UM47 whole entry, looked up): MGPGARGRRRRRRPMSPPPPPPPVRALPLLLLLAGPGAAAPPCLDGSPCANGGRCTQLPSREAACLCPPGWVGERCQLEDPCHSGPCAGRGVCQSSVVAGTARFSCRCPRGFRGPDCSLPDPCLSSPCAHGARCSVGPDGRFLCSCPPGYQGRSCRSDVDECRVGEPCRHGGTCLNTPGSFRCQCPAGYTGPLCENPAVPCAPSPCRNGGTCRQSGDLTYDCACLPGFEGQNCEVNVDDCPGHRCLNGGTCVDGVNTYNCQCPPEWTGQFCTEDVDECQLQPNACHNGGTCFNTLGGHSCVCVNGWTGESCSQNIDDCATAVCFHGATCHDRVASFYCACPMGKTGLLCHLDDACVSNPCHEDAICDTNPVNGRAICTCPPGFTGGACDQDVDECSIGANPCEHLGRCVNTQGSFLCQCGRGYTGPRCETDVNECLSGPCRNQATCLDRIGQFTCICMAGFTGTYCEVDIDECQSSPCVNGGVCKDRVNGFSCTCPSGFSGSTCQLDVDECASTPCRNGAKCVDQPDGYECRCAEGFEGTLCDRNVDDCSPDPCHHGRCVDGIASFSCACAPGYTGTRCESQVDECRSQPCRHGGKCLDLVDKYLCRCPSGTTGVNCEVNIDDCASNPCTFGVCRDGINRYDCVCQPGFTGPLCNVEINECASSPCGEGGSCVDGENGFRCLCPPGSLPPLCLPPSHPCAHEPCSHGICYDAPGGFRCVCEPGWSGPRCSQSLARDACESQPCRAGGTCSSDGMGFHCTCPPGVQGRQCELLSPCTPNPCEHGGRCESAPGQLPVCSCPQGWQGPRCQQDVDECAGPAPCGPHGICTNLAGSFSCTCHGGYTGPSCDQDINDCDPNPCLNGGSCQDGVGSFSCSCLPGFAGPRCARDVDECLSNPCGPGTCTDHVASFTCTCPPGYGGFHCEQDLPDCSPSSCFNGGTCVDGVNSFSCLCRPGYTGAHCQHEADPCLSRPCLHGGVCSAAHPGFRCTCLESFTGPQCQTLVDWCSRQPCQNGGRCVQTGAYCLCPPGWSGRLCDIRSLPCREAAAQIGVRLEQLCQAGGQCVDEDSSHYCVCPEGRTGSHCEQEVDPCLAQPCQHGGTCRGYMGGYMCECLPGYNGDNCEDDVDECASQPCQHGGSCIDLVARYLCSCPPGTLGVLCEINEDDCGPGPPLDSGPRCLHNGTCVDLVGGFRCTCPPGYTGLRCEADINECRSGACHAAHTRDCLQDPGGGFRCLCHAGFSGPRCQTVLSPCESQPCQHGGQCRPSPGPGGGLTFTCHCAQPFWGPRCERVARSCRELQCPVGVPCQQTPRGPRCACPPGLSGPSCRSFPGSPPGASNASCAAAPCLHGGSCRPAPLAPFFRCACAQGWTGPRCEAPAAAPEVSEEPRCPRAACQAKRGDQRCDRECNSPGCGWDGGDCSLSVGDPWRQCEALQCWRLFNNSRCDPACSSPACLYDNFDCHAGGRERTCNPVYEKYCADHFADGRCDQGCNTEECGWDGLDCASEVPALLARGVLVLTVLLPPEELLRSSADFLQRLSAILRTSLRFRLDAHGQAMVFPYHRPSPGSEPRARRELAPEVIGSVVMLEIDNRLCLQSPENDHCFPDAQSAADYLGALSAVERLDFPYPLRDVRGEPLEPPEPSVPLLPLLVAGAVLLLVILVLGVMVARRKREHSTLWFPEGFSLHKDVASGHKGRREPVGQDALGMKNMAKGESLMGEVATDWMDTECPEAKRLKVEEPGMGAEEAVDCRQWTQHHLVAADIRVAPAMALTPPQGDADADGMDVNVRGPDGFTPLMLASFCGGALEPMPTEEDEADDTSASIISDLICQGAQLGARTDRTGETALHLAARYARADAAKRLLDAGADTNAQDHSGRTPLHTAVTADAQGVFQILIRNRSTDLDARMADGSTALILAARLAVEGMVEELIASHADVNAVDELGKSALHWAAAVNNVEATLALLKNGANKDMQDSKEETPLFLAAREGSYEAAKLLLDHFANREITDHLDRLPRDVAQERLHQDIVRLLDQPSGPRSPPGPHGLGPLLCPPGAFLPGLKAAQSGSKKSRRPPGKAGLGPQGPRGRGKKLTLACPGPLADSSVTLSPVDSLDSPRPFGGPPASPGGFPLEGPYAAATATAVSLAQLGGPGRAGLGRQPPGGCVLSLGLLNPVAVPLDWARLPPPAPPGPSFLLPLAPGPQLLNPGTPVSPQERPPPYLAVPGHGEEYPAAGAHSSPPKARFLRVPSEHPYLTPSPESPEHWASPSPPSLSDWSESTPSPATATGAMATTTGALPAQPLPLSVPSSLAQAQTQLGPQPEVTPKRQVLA
Chain of Torsin-1A-interacting protein 2 (Homo sapiens) (Q8NFQ8 whole entry, looked up): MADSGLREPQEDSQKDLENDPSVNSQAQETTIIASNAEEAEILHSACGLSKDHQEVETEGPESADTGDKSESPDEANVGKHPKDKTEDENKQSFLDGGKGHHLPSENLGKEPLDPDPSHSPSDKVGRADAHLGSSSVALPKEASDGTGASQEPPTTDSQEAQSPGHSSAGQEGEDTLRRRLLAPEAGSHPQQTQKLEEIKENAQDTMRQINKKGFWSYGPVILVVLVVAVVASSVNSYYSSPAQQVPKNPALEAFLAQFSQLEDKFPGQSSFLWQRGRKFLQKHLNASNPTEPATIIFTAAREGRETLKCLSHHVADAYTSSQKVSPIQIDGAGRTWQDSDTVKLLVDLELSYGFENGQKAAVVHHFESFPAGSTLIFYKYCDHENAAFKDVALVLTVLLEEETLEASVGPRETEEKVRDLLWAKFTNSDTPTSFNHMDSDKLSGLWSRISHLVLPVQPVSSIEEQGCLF

| Structure (SMILES) | composite z-score [1] | composite z-score [2] | composite z-score [3] | composite z-score [4] | composite z-score [5] | composite z-score [6] | composite z-score [7] | z-score [8] | composite z-score [9] | composite z-score [10] | composite z-score [11] | z-score [12] | z-score [13] | z-score [14] | composite z-score [15] | z-score [16] | composite z-score [17] | composite z-score [18] | composite z-score [19] | composite z-score [20] |
| --- | --- | --- | --- | --- | --- | --- | --- | --- | --- | --- | --- | --- | --- | --- | --- | --- | --- | --- | --- | --- |
| CC(C)N1C(=O)c2ccccc2[C@@H](C(=O)NC2CC2)[C@@H]1c1ccc(CO)cc1 | -0.236 | -0.184 | -0.0615 | 0.0389 | -0.425 | 0.933 | 1.3 | 0.216 (inactive) | -0.593 | -0.189 | 0.672 | -0.904 (inactive) | -0.826 (inactive) | -0.39 (inactive) | 0.968 | 0.141 (inactive) | -0.117 | 0.521 | -0.201 | -0.156 |
| COC(=O)[C@@]1(Cc2ccc(F)cc2)[C@H]2c3cc(C(=O)N(C)C)n(Cc4cc(F)cc5c4OCOC5)c3C[C@H]2CN1C(=O)c1ccccc1 | 0.149 | 0.199 | -0.0002 | 0.964 | 1.56 | 1.81 | 1.27 | -1.82 (inactive) | 1.03 | -0.319 | 1.17 | -1.23 (inactive) | 0.446 (inactive) | 1.78 (inactive) | 3.32 | -0.375 (inactive) | 0.44 | 0.378 | 1.04 | 0.118 |
| [N-]=[N+]=Nc1ccccc1[C@H]1OC(c2ccc(OCCCO)cc2)=N[C@@]1(Cc1ccccc1)C(=O)N1CCCCC1 | 0.308 | -0.182 | -0.0044 | 0.692 | 1.63 | 1.01 | 1.32 | -1.02 (inactive) | 0.763 | -0.0994 | 1.54 | -2.09 (inactive) | 0.708 (inactive) | 2.21 (inactive) | 3.29 | 0.774 (inactive) | 0.339 | 0.94 | 1.08 | 0.286 |
| CN(C)c1ccc(C(O)C2C=CC3C(=O)N(c4ccccc4)C(=O)C3N2Nc2ccc([N+](=O)[O-])cc2)cc1 (stereo not given) | 0.155 | 0.456 | 0.0495 | 0.551 | 1.52 | 1.42 | 1.14 | 0.975 (inactive) | 1.63 | 0.0373 | 1.44 | 0.0475 (inactive) | -1.3 (inactive) | 2.39 (inactive) | 2.98 | -0.564 (inactive) | 0.401 | 0.037 | 1.13 | -0.0234 |
| CO[C@H]1O[C@H](CO)[C@@H](OC(=O)Nc2ccccc2-c2ccccc2)[C@H](OC(=O)Nc2ccc3c(c2)OCO3)[C@H]1OC(=O)Nc1ccc2c(c1)OCO2 | -0.0811 | 0.866 | 0.0555 | 0.937 | 1.47 | 1.72 | 1.35 | 4.93 (inactive) | 0.601 | -0.0618 | 1.53 | 1.86 (inactive) | 1.35 (inactive) | 7.32 (inactive) | 3.25 | 2 (inactive) | 0.132 | 0.852 | 1.12 | 0.0115 |
| C=CCC(OC(C)=O)[C@@H]1[C@@H](N(Cc2cccc3ccccc23)C(=O)Cc2ccc(OC)cc2)c2cc(OCCCO)ccc2N1C(=O)c1ccc2ccccc2n1 (stereo not given in full) | -0.192 | 0.0233 | 0.0437 | 0.11 | -0.263 | 0.836 | 0.154 | -1.76 (inactive) | 0.153 | -0.152 | 0.892 | -0.482 (inactive) | 0.787 (inactive) | -1.24 (inactive) | 1.2 | -0.558 (inactive) | -0.109 | 0.201 | 0.222 | -0.144 |
| CCOC(=O)C[C@H]1[C@H](OC(=O)c2cc3ccccc3oc2=O)[C@@H](NC(=O)Cc2ccc(OC)cc2)c2cc(OCCCO)ccc2N1C(=O)c1ccc2ccccc2n1 | -0.19 | 0.648 | -0.127 | 0.403 | 0.848 | 0.35 | 0.996 | -1.07 (inactive) | 0.0814 | -0.123 | 0.268 | -0.724 (inactive) | -0.138 (inactive) | -0.0607 (inactive) | 0.773 | 1.31 (inactive) | -0.11 | 0.68 | 1.15 | -0.0241 |
| O=C1OCCC/C=C\[C@H]2OC34C=CCN(CCN5CCOCC5)C(=O)[C@H]3N(CCCCCCO)C(=O)[C@@H]4C12 (stereo not given in full) | 0.0814 | 2.31 | -0.171 | -0.291 | -0.0784 | 1.91 | 1.17 | -1.05 (inactive) | -0.151 | -0.0994 | 0.733 | -1.84 (inactive) | -1.29 (inactive) | -0.529 (inactive) | 2.39 | 1.33 (inactive) | -0.166 | -0.0171 | 0.18 | -0.0953 |
| C=CCN1Cc2ccccc2[C@H]2OC(c3ccc(OCCCO)cc3)=N[C@@]2(CC=C)C1=O | 0.451 | 0.169 | 0.0188 | -0.177 | 1.12 | 1.44 | 1.42 | -2.18 (inactive) | 0.633 | 0.0401 | 1.53 | -3.05 (inactive) | -7.01 (inactive) | -0.397 (inactive) | 3.21 | 0.763 (inactive) | 0.185 | 1.55 | 0.979 | 0.168 |
| [N-]=[N+]=NCc1ccccc1C[C@@]1(C(=O)N2CCOCC2)N=C(c2ccc(OCCCO)cc2)O[C@@H]1c1ccccc1 | 0.458 | 0.572 | 0.0654 | 1 | 1.44 | 1.79 | 1.1 | -4.48 (inactive) | 0.705 | 0.0749 | 1.42 | -1.11 (inactive) | -1.72 (inactive) | 33 (active) | 3.33 | 0.386 (inactive) | 0.349 | -0.519 | 0.553 | 0.801 |
